Several values for one entry are separate records, joined by “and”; a condition that tells them apart may be missing. Identical values can stand only once. Some structures have more than one record in an assay (separate samples or runs), and their calls can disagree. Activity calls are given as the source filed them. The calls were made as follows, unless noted: active = hit-call score of the fitted dose curve at least 0.9, where 1 is the maximum; inactive = score below 0.9.
Legend:
[1] = read-out: E-selectin (Homo sapiens) (UniProt P16581); assay: BSK_IMphg_ESelectin: BioMAP Diversity Plus: IMphg Assay for Eselectin Biomarker Activity (AID 2284291); conditions: primary human endothelial cells with macrophages
In short: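 Human venular endothelial cell–macrophage co-culture, E-selectin measured by ELISA 24 h after chemical dosing. Signal fitted in the positive direction against DMSO as negative control and baseline.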

[2] = BSK_IMphg_SRB: Viability Assessment in the BioMAP Diversity Plus: IMphg Assay (AID 2284292); conditions: primary human endothelial cells with macrophages;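 also: measured one day after compound addition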
In short: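 Human venular endothelial cells with macrophages, 24 h after chemical dosing; total protein by 0.1% SRB staining after 10% TCA fixation, read at 560 nm. Positive-direction fitting versus DMSO baseline.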

[3] = read-out: Interleukin-10 (IL10), IL10 (gene 3586); assay: BSK_IMphg_IL10: BioMAP Diversity Plus: IMphg Assay for Interleukin-10 (IL10) Biomarker Activity (AID 2284294); conditions: primary human endothelial cells with macrophages
In short: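 Human venular endothelial cells cocultured with macrophages, dosed 24 h; IL-10 measured by ELISA, activity relative to DMSO. Cytotoxicity assessed in parallel cultures by sulforhodamine B total-protein staining.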

[4] = BSK_IMphg_SRB.Mphg: Macrophage Viability Assessment in the BioMAP Diversity Plus: IMphg Assay (AID 2284295); conditions: primary human endothelial cells with macrophages
In short: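 Venular endothelial cells co-cultured with macrophages, read 24 h after dosing. Total protein measured by 0.1% SRB staining after 10% TCA fixation, absorbance at 560 nm. Fitted in positive direction against DMSO baseline.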

[5] = read-out: Thrombomodulin, THBD (gene 7056); assay: BSK_LPS_Thrombomodulin: BioMAP Diversity Plus: LPS Assay for Thrombomodulin Biomarker Activity (AID 2284296); conditions: primary human HUVEC with PBMC
In short: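 Human umbilical vein endothelial cells co-cultured with PBMC and stimulated with LPS; cell-surface thrombomodulin measured by ELISA 24 hours after compound. Gain or loss versus DMSO; cytotoxicity checked by SRB staining in parallel cultures.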

[6] = read-out: CD69, CD69 (gene 969); assay: BSK_LPS_CD69: BioMAP Diversity Plus: LPS Assay for CD69 Biomarker Activity (AID 2284303); conditions: primary human HUVEC with PBMC
In short: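 Human umbilical vein endothelial cells co-cultured with PBMC under LPS stimulation, chemical exposure 24 h; cell-surface CD69 measured by ELISA and fitted in the positive direction versus DMSO.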

[7] = system: IYD (gene 389434); assay: CCTE_GLTED_hIYD: CCTE's human Iodotyrosine Deiodinase (xIYD) Inhibition Assay, Great Lakes Toxicology and Ecology Division (GLTED) Lab (AID 2284317; active = hit-call score of the fitted dose curve at least 0.9, where 1 is the maximum;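 also: cell-free human IYD enzyme made in baculovirus insect cells; iodide freed from monoiodotyrosine measured by cerium arsenite color change at 420 nm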)
In short: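 Human IYD expressed in a baculovirus-insect cell system was incubated 3 h with monoiodotyrosine and test chemical. Released iodide, separated on Dowex columns, was quantified by the Sandell-Kolthoff reaction at 420 nm; plates were normalized to MNT and DMSO/NaOH controls.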

[8] = read-out: Macrophage colony-stimulating factor (MCSF), CSF1 (gene 1435); assay: BSK_IMphg_MCSF: BioMAP Diversity Plus: IMphg Assay for Macrophage colony-stimulating factor (MCSF) Biomarker Activity (AID 2284293); conditions: primary human endothelial cells with macrophages
In short: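 Co-culture of human venular endothelial cells and macrophages, 24 hours of chemical exposure. M-CSF quantified by ELISA, with parallel SRB total-protein staining for cytotoxicity; activity fitted relative to DMSO.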

Measured: AC50

Chain of E-selectin (Homo sapiens) (P16581 whole entry, looked up): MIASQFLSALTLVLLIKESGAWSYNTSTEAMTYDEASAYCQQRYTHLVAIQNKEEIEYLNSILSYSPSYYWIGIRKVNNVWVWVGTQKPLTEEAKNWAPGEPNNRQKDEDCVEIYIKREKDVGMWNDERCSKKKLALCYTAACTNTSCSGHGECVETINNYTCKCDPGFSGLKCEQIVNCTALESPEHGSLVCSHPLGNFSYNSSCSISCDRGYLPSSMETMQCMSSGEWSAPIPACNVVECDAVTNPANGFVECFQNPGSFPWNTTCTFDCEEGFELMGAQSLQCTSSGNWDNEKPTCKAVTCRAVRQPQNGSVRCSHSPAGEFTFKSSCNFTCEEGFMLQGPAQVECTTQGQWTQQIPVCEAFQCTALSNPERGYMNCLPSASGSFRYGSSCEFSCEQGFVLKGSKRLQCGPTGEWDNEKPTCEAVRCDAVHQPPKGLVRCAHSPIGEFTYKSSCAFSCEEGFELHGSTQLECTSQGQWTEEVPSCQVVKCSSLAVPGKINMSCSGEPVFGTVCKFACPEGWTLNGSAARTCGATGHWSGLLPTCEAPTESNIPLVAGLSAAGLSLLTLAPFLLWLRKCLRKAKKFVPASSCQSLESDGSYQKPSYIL

FC1CC(F)(F)C(F)(F)C1(F)F (centres undefined)
not listed: [7] | [8]
inactive: all other assays above

O=S(=O)(O)C(F)(F)C(F)(F)C(F)(F)C(F)(F)C(F)(F)C(F)(F)C(F)(F)F
active: [3] 13.3 µM | [7] 100 µM
inactive: [1] | [3] | [4] | [5] | [6]

O=C(CC(=O)C(F)(F)C(F)(F)F)C(F)(F)F
not listed: [2] | [7]
inactive: all other assays above

O=C(Cl)C(F)(F)C(F)(F)C(F)(F)C(F)(F)C(F)(F)C(F)(F)C(F)(F)C(F)(F)F
inactive: [1] | [3] | [4] | [5] | [6]
active: [1] 40.2 µM | [3] 51.8 µM and 44.2 µM | [5] 40.9 µM and 21.5 µM | [6] 18.1 µM and 22.1 µM | [7] 139 µM

OCC(F)(F)C(F)(F)C(F)(F)C(F)(F)C(F)(F)C(F)(F)F
inactive: [1] | [3] | [4] | [5] | [6]
active: [4] 21.6 µM

O=C(O)C(F)(F)C(F)(F)C(F)(F)C(F)(F)C(F)(F)C(F)(F)C(F)(F)C(F)(F)C(F)(F)C(F)(F)C(F)(F)C(F)(F)F
not listed: [2] | [7]
inactive: all other assays above

FC(F)(Br)C(F)(F)C(F)(F)C(F)(F)C(F)(F)C(F)(F)Br
not listed: [7] | [8]
inactive: all other assays above

O=C(O)C(F)(F)C(F)(F)C(F)(F)C(F)(F)C(F)(F)C(F)(F)C(F)(F)C(F)(F)C(F)(F)C(F)F
active: [3] 47.3 µM and 45 µM | [4] 49 µM and 22.5 µM | [5] 55 µM and 12.4 µM | [6] 37.8 µM and 27.9 µM | [7] 73.5 µM
inactive: [1] | [8]

COC(=O)CCC(F)(F)C(F)(F)C(F)(F)C(F)(F)F
inactive: [1] | [2] | [8] | [3] | [4] | [5] | [6]
active: [3] 7.74 µM

FC(F)(F)C(F)(F)C(F)(F)C(F)(F)C(F)(F)C(F)(F)C(F)(F)C(F)(F)F
not listed: [7] | [8]
inactive: all other assays above

C=CC(F)(F)C(F)(F)C(F)(F)C(F)(F)C(F)(F)C(F)(F)C(F)(F)C(F)(F)F
not listed: [2] | [7]
inactive: all other assays above

C=C(C)C(=O)OCC(F)(F)C(F)(F)C(F)(F)C(F)(F)C(F)(F)C(F)(F)C(F)(F)F
inactive: [1] | [2] | [3] | [4] | [5] | [6]
active: [3] 3.33 µM | [4] 0.0248 µM

O=C(O)C(F)(OC(F)(F)C(F)(OC(F)(F)C(F)(F)C(F)(F)F)C(F)(F)F)C(F)(F)F (centres undefined)
not listed: [2] | [7]
inactive: all other assays above

O=C(O)C(F)(F)C(F)(F)C(F)F
not listed: [7]
inactive: all other assays above

OCCCC(F)(F)C(F)(F)C(F)(F)C(F)(F)C(F)(F)C(F)(F)C(F)(F)F
inactive: [1] | [3] | [4]
active: [1] 45.4 µM | [3] 54.9 µM | [4] 46.3 µM | [5] 49.4 µM and 45.6 µM | [6] 52.1 µM and 51.7 µM

FC(F)(F)C(F)(F)C(F)(F)C(F)(F)C(F)(F)C(F)(F)C(F)(F)I
not listed: [7] | [8]
inactive: all other assays above

O=S(=O)(OCC(F)F)C(F)(F)F
active: [4] 0.221 µM
inactive: [1] | [8] | [3] | [4] | [5] | [6]

O=C(O)C(F)(F)C(F)(F)F
not listed: [2] | [7]
inactive: all other assays above

OCCCC(F)(F)C(F)(F)C(F)(F)F
not listed: [7] | [8]
inactive: all other assays above

O=P(O)(O)OCCC(F)(F)C(F)(F)C(F)(F)C(F)(F)C(F)(F)C(F)(F)F
active: [1] 5.46 µM
inactive: [1] | [3] | [4] | [5] | [6]

O=C(O)C(F)(F)C(F)(F)C(F)(F)C(F)(F)F
not listed: [7]
inactive: all other assays above

FC(F)(F)C(F)(F)C(F)(F)CI
inactive: [1] | [2] | [3] | [4] | [5] | [6]
active: [5] 1.34 µM

FC(F)(F)C(F)(F)C(F)(F)C(F)(F)C(F)(F)C(F)(F)C(F)(F)Br
not listed: [7] | [8]
inactive: all other assays above

FC(F)(F)C(F)(F)C(F)(F)C(F)(F)C(F)(F)C(F)(F)CC1CO1 (centres undefined)
not listed: [2] | [7]
inactive: all other assays above

FC(F)(F)C(F)(F)C(F)(F)C(F)(F)CCI
not listed: [7]
inactive: all other assays above

FC(F)(F)C(F)(F)C(F)(F)C(F)(F)C(F)(F)C(F)(F)CCS
active: [3] 2.49 µM | [4] 2.57 µM
inactive: [1] | [3] | [4] | [5] | [6]
